# The whole screen tested about 310,000 compounds, of which about 1,300 (0.42%) were called active. The entries come from a sample that favours actives as a whole. Values without a mark were called inactive. Rule as the data show it: active = inhibition above about 50%; inactive = the rest.
# Target: Dual specificity tyrosine-phosphorylation-regulated kinase 1A (Rattus norvegicus) (UniProt Q63470)
# Assay: inhibition of Dyrk1A kinase activity – biochemical, single point, plate reader, primary screen (AID 504441);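 also: plate controls were vehicle with enzyme for no effect and no enzyme for full effect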
# Details: ADP-Glo luminescence, NFATc1 peptide, at 12.5 µM, active compounds read high
row,Structure (SMILES),inhibition
1,CCOC(=O)c1ccccc1OC(=O)Oc1ccccc1C(=O)OCC,4.02%
2,O=C(NC(Nc1nc2ccc([N+](=O)[O-])cc2s1)(C(F)(F)F)C(F)(F)F)c1ccccc1,73.9% (active)
3,COc1ccc2nc(N3C(=O)C(O)=C(C(=O)c4ccco4)C3c3ccco3)sc2c1 (centres undefined),7.88%
4,CCc1cc2c(NC(Cc3ccccc3)C(=O)O)ncnc2s1 (centres undefined),2.6%
5,COCCN(C(=O)C(C)N1C(=O)c2ccccc2C1=O)c1c(N)n(CC(C)C)c(=O)[nH]c1=O (centres undefined),-2.22%
6,N=C1C(c2nc3ccccc3s2)=C(O)CN1NC(=O)c1ccc([N+](=O)[O-])cc1,46.9%
7,COc1ccc(S(=O)(=O)N(C)C[C@@H]2Oc3ccc(NC(=O)Nc4c(C)noc4C)cc3C(=O)N([C@H](C)CO)C[C@@H]2C)cc1,1.82%
8,CCOC(=O)c1cccc(NC(=O)CCc2nnc3ccc(N4CCOCC4)nn23)c1,2.86%
9,O=C(Nc1cccc2ncccc12)c1ccc(-c2ccc(Cl)cc2Cl)o1,12.4%
10,COc1cccc(C(=O)NNC(=O)/C=C/c2ccccc2)c1,59.9% (active)
11,CCOc1cc(/C=C2\SC(N3CCCCC3)=NC2=O)ccc1O,62.2% (active)
12,CCOC(=O)COc1cc(OCC(=O)OCC)c2c(=O)cc(-c3ccccc3)oc2c1,0.414%
13,O=C1/C(=C/c2ccc3c(c2)OCO3)Oc2cc(OCC(=O)N3CC(O)C[C@H]3C(=O)O)ccc21 (some centres undefined),70.2% (active)
14,C[C@@H]1O[C@@H](OC[C@H]2O[C@@H](Oc3c(-c4ccc(O)cc4)oc4cc(O)cc(O)c4c3=O)[C@H](O)[C@@H](O)[C@@H]2O)[C@H](O)[C@H](O)[C@H]1O,66.5% (active)
15,COc1ccccc1C(=O)Nn1c(-c2cccs2)nc2ccccc2c1=O,32.3%
16,O=C(NN=CC=Cc1ccccc1)C(O)C(O)C(=O)NN=CC=Cc1ccccc1 (centres undefined),1.04%
17,O=C1/C(=C\c2ccc([N+](=O)[O-])cc2)CS(=O)(=O)C/C1=C/c1ccc([N+](=O)[O-])cc1,2.21%
18,CNN/C(N=Cc1ccc([N+](=O)[O-])s1)=N\S(=O)(=O)c1cc(C)c(Cl)cc1SCc1ccccc1,1.25%
19,O=C1CCN(Cc2ccccc2)CCN1[C@H](CSc1ccccc1)c1ccccc1,7.38%
20,CCOc1ccc(CCNC(=O)CCc2nnc3ccc(N4CCCC4)nn23)cc1OCC,17.6%
21,COc1cc2c(cc1OC)C1C(=O)c3cc(OS(C)(=O)=O)c(OC)cc3C1N(C)C2=O (centres undefined),3.14%
22,COc1ccccc1N(CC(=O)Nc1c(C)n(C)n(-c2ccccc2)c1=O)S(=O)(=O)c1ccccc1,8.43%
23,CCOc1ccc(S(=O)(=O)N2CCN(C(=O)c3oc4ccccc4c3C)CC2)cc1,3.49%

row,Structure (SMILES),inhibition
1,CC(C)c1ccc(C=NNc2ccc([N+](=O)[O-])cn2)cc1,-3.91%
2,Cc1cc(C(=O)N/N=C/c2ccc(O)c([N+](=O)[O-])c2)c(C)n1-c1ccc(F)cc1,-6.46%
3,O=C1C(Cl)=C(Oc2ccccc2)C(=O)c2ccccc21,35.4%
4,O=[N+]([O-])c1ccc(NCCCN2CCOCC2)c(Cl)c1,0.781%
5,O=C(Cc1ccc(Cl)c(Cl)c1)Nc1ccc(SC(F)F)cc1,-0.116%
6,COC1=CC(=O)OC(C)(c2ccccc2)C1 (centres undefined),1.06%
7,CN1C(c2ccc(F)cc2)=CS/C1=C(/C#N)c1nnc2n1-c1ccccc1SC2,-1.31%
8,COc1ccc(Nc2nc(-c3cccnc3)nc3ccccc23)cn1,24.1%
9,COc1ccc(-c2nc3cc(C)ccn3c2NC2CCCCC2)cc1SC1CCCCC1,1.83%
10,N#CC1=C(N)Oc2cc(N)ccc2C1c1ccccc1 (centres undefined),0.0153%
11,Nc1nc(SCc2ccc([N+](=O)[O-])cc2)c2ncn(C3OC(CO)C(O)C3O)c2n1 (centres undefined),56.9% (active)
12,Cc1cc(/C=N/Nc2ccc([N+](=O)[O-])cn2)c(C)n1-c1cccc(C(=O)O)c1,50.2% (active)
13,COc1cc2[nH]c(O)c(C=O)c2cc1OC,3.93%
14,CC/C(=C(/c1ccccc1)c1ccc(OCC[N+](C)(C)C)cc1)c1ccccc1,7.18%
15,COc1ccc(CCC(=O)Nc2ccc(Cl)c(S(=O)(=O)N3CCOCC3)c2)cc1OC,-1.66%
16,CCN(CC)c1ccc(NC(=O)CCc2nnc3ccc(N4CCCCC4)nn23)c(C)c1,59.6% (active)
17,CC(=O)Nc1cccc(-c2nc3ccccc3s2)c1C,-0.865%
18,COc1ccc(OC)c(Cc2cnc3nc(N)nc(N)c3c2C)c1,-1.98%
19,NC(=O)c1ncn([C@@H]2O[C@H](CN=C3NS(=O)(=O)c4ccccc43)[C@@H](O)[C@H]2O)n1,3.02%
20,O=C1N=C(N2CCCC2)S/C1=C\c1cccc(Br)c1,-2.99%
21,CCC1(C)COC(c2ccc(OC)c(OC)c2)OC1 (centres undefined),2.1%
22,Oc1[nH]c2ccccc2c1N=Nc1c(F)c(F)c(F)c(F)c1F,4.41%
23,COC(=O)C1=C(C)N(Cc2ccccc2)C(=NCCCOC(C)C)N[C@H]1c1ccccc1,-6.8%

row,Structure (SMILES),inhibition
1,O=C(Nc1cccc(-c2nc3ccccc3[nH]2)c1)c1ccc(C(=O)Nc2cccc(-c3nc4ccccc4[nH]3)c2)cc1,4.53%
2,CC(C)(C)OC(=O)N1CCC(C(=O)Nc2cccc(C(=O)NCCc3ccccc3)c2)CC1,-16.9%
3,Cc1ccc(S(=O)(=O)N2C[C@@H]3CCCC[C@@H]3[C@@H](C)[C@H]2c2cn(Cc3ccccc3)c3ccc(F)cc23)cc1,-0.552%
4,O=[N+]([O-])c1ccc(NS(=O)(=O)c2ccccc2)c(Cl)c1,-7.67%
5,COc1ccc(S(=O)(=O)N(C)C[C@H]2Oc3ccc(NS(=O)(=O)c4cccs4)cc3CC(=O)N([C@H](C)CO)C[C@H]2C)cc1,55.4% (active)
6,CCOC(=O)N(Cc1ccccc1)C1CC1,-0.945%
7,NS(=O)(=O)c1ccc(-c2ccc(/C=C3\SC(=O)NC3=O)o2)cc1,87.9% (active)
8,O=C(Nc1ccccc1)Oc1cccc2cccnc12,7.72%
9,COc1ccc(S(=O)(=O)N(C)C[C@@H]2Oc3ccc(NS(=O)(=O)c4cn(C)cn4)cc3C(=O)N([C@@H](C)CO)C[C@@H]2C)cc1,0.973%
10,N#Cc1cccc(CN2CCC(=O)N([C@H](CO)c3ccccc3)CC2)c1,50.1% (active)
11,COc1cccc(C=CC(=O)C=CC=Cc2ccccc2)c1,-2.98%
12,O=C(COC(=O)c1ccc(F)cc1)Nc1ccc2c(c1)OCO2,-0.789%
13,COC[C@@H]1NS(=O)(=O)c2ccc(Br)cc2O[C@H]1c1ccccc1,7.26%
14,Cc1cccc(-c2nc(Nc3ccc(O)cc3)c3ccccc3n2)c1,62% (active)
15,C=CC(=O)Nc1ccc(Nc2ccnc(Nc3ccc(N4CCN(C)CC4)cc3)n2)cc1,24.1%
16,CCN(CC)S(=O)(=O)c1cccc(NC(=O)c2ccc(S(=O)(=O)N3CCCC3)cc2)c1,1.24%
17,CC(C)C(=O)Nc1cccc(C(=O)Nc2ccc3c(c2)OCO3)c1,-2.73%
18,Cc1ccc(S(=O)(=O)N2CCN(C(=O)COC(=O)/C=C/c3cccc(Cl)c3)CC2)c(C)c1,2.98%
19,CN(O)C(=S)c1ccccc1,-0.499%
20,Oc1ccccc1/C=N/n1c(-c2cccs2)n[nH]c1=S,-4.73%
21,CCOCCCNC(=O)C(NC(=O)c1ccccc1O)c1ccccc1 (centres undefined),2.95%
22,CSc1ncnc2c1ncn2CC(=O)C1CCC2C3CCC4=CC(=O)CCC4(C)C3CCC12C (centres undefined),5.41%
23,CC(=O)Nc1cccc(-c2csc(Nc3cccc(C)n3)n2)c1,9.85%

# Source: PubChem BioAssay AID504441 (Broad Institute, 2011)
